Hit rate of the full screen: of about 5,500 compounds, about 2,000 (36%) were called active. Roughly 18% stayed inconclusive and do not appear here. Rule as the data show it: active = normalized growth mostly below about 0.91 (no sharp cut-off); inconclusive = no clear call, values can overlap the other calls; inactive = mostly above about 0.92. Some of the results follow.
Assay: chemical genetic growth profiling, strain panel (AID 1159580);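 also: tested at 20 µM; growth read once vehicle control cultures reached saturation at 30 °C; 1 = growth at the plate median or of vehicle wells; lower values mean less growth of the strain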
Details: S. cerevisiae deletion strains, growth OD

Measured: normalized growth

CC(CC(C(N)=O)(c1ccccc1)c1ccccc1)N(C)C (stereo not given)
inactive: locus YAL021C, strain ccr4, stronger effect = lower value 0.952 | locus YAL026C, strain drs2, stronger effect = lower value 0.977 | locus YAL030W, strain snc1, stronger effect = lower value 0.996 | locus YBL061C, strain skt5, stronger effect = lower value 0.983 | locus YBR009C, strain hhf1, stronger effect = lower value 0.988 | locus YBR023C, strain chs3, stronger effect = lower value 0.949 | locus YBR171W, strain sec66, stronger effect = lower value 0.967 | locus YBR231C, strain swc5, stronger effect = lower value 0.994 | locus YBR279W, strain paf1, stronger effect = lower value 0.995 | locus YCL011C, strain gbp2, stronger effect = lower value 0.963 | locus YCL016C, strain dcc1, stronger effect = lower value 0.989 | locus YCL061C, strain MRC1, stronger effect = lower value 0.981 | locus YCL069W, strain vba3, stronger effect = lower value 0.976 | locus YCR088W, strain abp1, stronger effect = lower value 0.973 | locus YDL005C, strain med2, stronger effect = lower value 0.989 | locus YDL040C, strain nat1, stronger effect = lower value 0.996 | locus YDR001C, strain nth1, stronger effect = lower value 0.974 | locus YDR069C, strain doa4, stronger effect = lower value 0.973 | locus YDR137W, strain rgp1, stronger effect = lower value 0.968 | locus YDR159W, strain sac3, stronger effect = lower value 0.981 | locus YDR195W, strain ref2 0.981 | locus YDR297W, strain sur2, stronger effect = lower value 0.983 | locus YDR334W, strain swr1, stronger effect = lower value 0.942 | locus YDR335W, strain msn5, stronger effect = lower value 0.978 | locus YDR392W, strain spt3, stronger effect = lower value 0.958 | locus YEL003W, strain gim4, stronger effect = lower value 0.982 | locus YEL037C, strain rad23, stronger effect = lower value 0.939 | locus YEL061C, strain CIN8 (second series), stronger effect = lower value 0.982 | locus YER015W, strain faa2, stronger effect = lower value 1.01 | locus YER016W, strain bim1, stronger effect = lower value 0.982 | locus YER111C, strain swi4, stronger effect = lower value 0.994 | locus YER155C, strain BEM2 (second series), stronger effect = lower value 0.985 | locus YFR010W, strain ubp6, stronger effect = lower value 0.964 | locus YGL167C, strain pmr1, stronger effect = lower value 0.988 | locus YGL173C, strain kem1, stronger effect = lower value 0.975 | locus YGL227W, strain vid30, stronger effect = lower value 0.989 | locus YGL240W, strain doc1, stronger effect = lower value 0.981 | locus YGL253W, strain hxk2, stronger effect = lower value 0.937 | locus YHR013C, strain ard1, stronger effect = lower value 0.951 | locus YHR027C, strain rpn1, stronger effect = lower value 0.978 | locus YHR030C, strain SLT2, stronger effect = lower value 1.02 | locus YHR079C, strain IRE1, stronger effect = lower value 1.02 | locus YHR142W, strain chs7, stronger effect = lower value 0.957 | locus YJL092W, strain hpr5, stronger effect = lower value 0.969 | locus YJL095W, strain BCK1 (second series), stronger effect = lower value 0.983 | locus YJL095W, strain BCK1, stronger effect = lower value 0.992 | locus YJL115W, strain asf1, stronger effect = lower value 0.962 | locus YJL129C, strain trk1, stronger effect = lower value 0.952 | locus YJL154C, strain vps35, stronger effect = lower value 0.984 | locus YJL164C, strain tpk1, stronger effect = lower value 0.974 | locus YJL166W, strain qcr8, stronger effect = lower value 0.987 | locus YJL187C, strain SWE1, stronger effect = lower value 0.984 | locus YJR066W, strain TOR1, stronger effect = lower value 0.969 | locus YKL160W, strain elf1, stronger effect = lower value 0.978 | locus YKR026C, strain gcn3, stronger effect = lower value 0.979 | locus YKR091W, strain srl3, stronger effect = lower value 0.987 | locus YLL001W, strain dnm1, stronger effect = lower value 0.994 | locus YLL026W, stronger effect = lower value 0.986 | locus YLL041C, strain sdh2, stronger effect = lower value 0.979 | locus YLR027C, strain aat2, stronger effect = lower value 0.989 | locus YLR113W, strain HOG1, stronger effect = lower value 0.999 | locus YLR221C, strain rsa3, stronger effect = lower value 0.979 | locus YLR258W, strain gsy2, stronger effect = lower value 0.978 | locus YLR262C, strain YPT6 (second series), stronger effect = lower value 0.977 | locus YLR320W, strain mms22, stronger effect = lower value 0.992 | locus YLR342W, strain FKS1, stronger effect = lower value 0.986 | locus YLR357W, strain rsc2, stronger effect = lower value 0.992 | locus YLR370C, strain arc18, stronger effect = lower value 0.984 | locus YLR384C, strain iki3, stronger effect = lower value 0.994 | locus YML120C, strain ndi1, stronger effect = lower value 0.97 | locus YMR058W, strain fet3, stronger effect = lower value 0.967 | locus YMR125W, strain sto1, stronger effect = lower value 0.995 | locus YMR129W, stronger effect = lower value 0.972 | locus YMR205C, strain PFK2, stronger effect = lower value 0.965 | locus YMR231W, strain pep5, stronger effect = lower value 0.983 | locus YNL071W, strain lat1, stronger effect = lower value 0.979 | locus YNL183C, strain NPR1, stronger effect = lower value 0.973 | locus YNL209W, strain ssb2, stronger effect = lower value 0.983 | locus YNL248C, strain rpa49, stronger effect = lower value 0.941 | locus YNL322C, strain KRE1 (second series), stronger effect = lower value 0.983 | locus YNR049C, strain mso1, stronger effect = lower value 0.976 | locus YOR001W, strain rrp6, stronger effect = lower value 0.959 | locus YOR070C, strain gyp1, stronger effect = lower value 0.99 | locus YOR080W, strain dia2, stronger effect = lower value 0.971 | locus YOR083W, strain WHI5, stronger effect = lower value 0.973 | locus YOR106W, strain vam3, stronger effect = lower value 0.982 | locus YOR231W, strain MKK1, stronger effect = lower value 1.04 | locus YOR265W, strain rbl2, stronger effect = lower value 0.991 | locus YOR270C, strain vph1, stronger effect = lower value 0.954 | locus YOR290C, strain snf2, stronger effect = lower value 0.988 | locus YPL051W, strain arl3, stronger effect = lower value 0.996 | locus YPL078C, strain atp4, stronger effect = lower value 0.94 | locus YPL106C, strain sse1, stronger effect = lower value 0.968 | locus YPL240C, strain hsp82, stronger effect = lower value 0.967 | locus YPL256C, strain CLN2, stronger effect = lower value 1.03

Reference: PubChem BioAssay AID1159580 (chemical genetic matrix, 2015)
